Measured values as given in PubChem BioAssay (EPA / NIEHS).
Inconclusive results are not listed. Active and inactive are the calls of the source. The calls were made as follows, unless noted: active = hit-call score of the fitted dose curve at least 0.9, where 1 is the maximum; inactive = score below 0.9.

Key:
[1] = CCTE_Mundy_HCI_Cortical_NOG_NeuriteCount: CCTE's Neurite Outgrowth Assay in rat cortical cells for Neurite Count, Mundy Lab (AID 2284212);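 also: cells fixed about two days after chemical exposure began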
Outline: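 Rat cortical primary cells; compound added 2 h post-plating, 1/10 dilution of working solution. Anti-betaIII-tubulin/AF488 ICC; ArrayScan neurite count vs DMSO.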

[2] = CCTE_Mundy_HCI_Cortical_NOG_NeuriteLength: CCTE's Neurite Outgrowth Assay in rat cortical cells for Neurite Length, Mundy Lab (AID 2284213)
Outline: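 First, rat primary cortical cells were plated and, 2 h later, given test chemical as a 1/10 dilution. Finally, βIII-tubulin immunostaining enabled automated imaging of neurite length.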

[3] = CCTE_Mundy_HCI_Cortical_Synap_Neur_Matur_NeuriteLength: CCTE's Synaptogenesis and Neurite Maturation Assay in rat cortical cells for Neurite Length, Mundy Lab (AID 2284214)
Outline: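 Cultures of rat primary cortical cells received chemical at DIV 7 and were fixed at DIV 12, after glial arrest with AraC at DIV 5. Neurite length was measured by automated imaging of MAP2 immunofluorescence.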

[4] = CCTE_Mundy_HCI_Cortical_Synap_Neur_Matur_SynapseCount: CCTE's Synaptogenesis and Neurite Maturation Assay in rat cortical cells for Synapse Count, Mundy Lab (AID 2284218)
Outline: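 Cells were plated, allowed 2 hr to attach, treated with AraC at DIV 5, then exposed to chemicals from DIV 7 until DIV 12. After fixation and MAP2/synaptophysin immunolabelling, synapses per neuron were quantified by automated imaging against DMSO.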

[5] = CCTE_Mundy_HCI_Cortical_Synap_Neur_Matur_NeuriteCount: CCTE's Synaptogenesis and Neurite Maturation Assay in rat cortical cells for Neurite Count, Mundy Lab (AID 2284222);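 also: exposure from day 7 to day 12 in vitro with readout at day 12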
Outline: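 In this multiplexed morphology readout, rat primary cortical neurons are fixed at DIV 12 following dosing at DIV 7 and stained for MAP2, synaptophysin and nuclei. High-content image analysis yields neurite count.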

[6] = CCTE_Mundy_HCI_Cortical_Synap_Neur_Matur_CellBodySpotCount: CCTE's Synaptogenesis and Neurite Maturation Assay in rat cortical cells for Cell Body Spot Count, Mundy Lab (AID 2284223)
Outline: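 Primary rat cortical cultures, AraC added at DIV 5; dosed DIV 7 through DIV 12 […]. Fixed, stained for MAP2 and synaptophysin with Hoechst; cell body-associated synaptophysin puncta per neuron counted by high-content imaging, loss vs DMSO.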

[7] = UKN2_HCS_IMR90_cell_viability: Viability Assessment in the University of Konstanz (UKN) Leist Lab Neural Crest Cell Migration Assay in human induced IMR90 Pluripotent Stem Cells (UKN2) (AID 2284233);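 also: viability of neural crest cells differentiated from IMR90 iPSC measured by calcein-AM fluorescence imaging; cells exposed to compound for 24 h after a 24 h migration phase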
Outline: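 cMINC format, iPSC-derived neural crest (IMR90); 24 h migration (EGF/FGF, N2-S), then 24 h toxicant. Calcein-AM/H-33342 stain 30 min; fluorescence intensity by HCS; DMSO-normalised, bidirectional fitting.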

[8] = CCTE_Mundy_HCI_Cortical_NOG_NeuronCount: CCTE's Neurite Outgrowth Assay in rat cortical cells for Neuron Count, Mundy Lab (AID 2284236; active = hit-call score of the fitted dose curve at least 0.9, where 1 is the maximum;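 also: neurons counted by imaging betaIII-tubulin and Hoechst stained cortical cells; cells exposed to compound for about 48 hours before fixation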)
Outline: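 Read-out: neuron number by high-content imaging of betaIII-tubulin (Alexa Fluor-488) and Hoechst-labelled rat primary cortical cells.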

[9] = CCTE_Mundy_HCI_Cortical_NOG_BPCount: CCTE's Neurite Outgrowth Assay in rat cortical cells for Branch Point Count, Mundy Lab (AID 2284237)
Outline: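 Measured 50.33 h after dosing, this morphology endpoint uses rat primary cortical cultures labelled for betaIII-tubulin. Branch points are quantified by high-content imaging, with DMSO as negative control and baseline.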

[10] = CCTE_Mundy_HCI_hNP1_Casp3_7: CCTE's Caspase-Glo 3/7 Assay in human neuroprogenitor cells for Apoptosis, Mundy Lab (AID 2284240)
Outline: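 Neuroepithelial-lineage stem cells from WA09 embryonic cells were treated with chemicals after 40–44 h of culture. Twenty-four hours later, caspase-3/7 activation was detected luminescently after a 30 min room-temperature reagent step, with DMSO as baseline.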

[11] = CCTE_Mundy_HCI_hNP1_CellTiter: CCTE's Cell Titer-Glo 2 Assay in human neuroprogenitor cells for Viability, Mundy Lab (AID 2284241; active = hit-call score of the fitted dose curve at least 0.9, where 1 is the maximum)
Outline: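 Measures ATP content in human neural progenitors derived from WA09 embryonic cells. Read-out at 26.5 hours after dosing, with DMSO serving as the negative control and baseline.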

[12] = IUF_NPC2a_radial_glia_migration_120hr: Leibniz Research Institute for Environmental Medicine (IUF) 120-hour Neural Progenitor Cell Migration Assay for Radial Glia Migration (NPC2a) (AID 2284298)
Outline: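 Human fetal-cortex neural progenitor spheres (0.3 mm) plated on poly-D-lysine/laminin in N2 differentiation medium, exposed 120 h at 37C with half-medium renewal at day 3. Radial glia migration distance (um) measured from Hoechst-stained nuclei images; DMSO baseline.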

[13] = IUF_NPC2a_radial_glia_migration_72hr: Leibniz Research Institute for Environmental Medicine (IUF) 72-hour Neural Progenitor Cell Migration Assay for Radial Glia Migration (NPC2a) (AID 2284299)
Outline: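 Single 0.3 mm neurospheres were plated per well in N2 differentiation medium and exposed from the start of differentiation. After 72 hours, brightfield images were taken and radial glia migration from the sphere core edge was measured manually in four directions, averaged per well.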

[14] = IUF_NPC2b_neuronal_migration_120hr: Leibniz Research Institute for Environmental Medicine (IUF) 120-hour Neural Progenitor Cell Migration Assay for Neuron Migration (NPC2b) (AID 2284300)
Outline: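 0.3 mm hNPC spheres on poly-D-lysine/laminin in N2 differentiation medium exposed 120 h, half-medium refresh day 3; 7 concentrations, DMSO max 0.1%. Neuron (TUBB3) distance from sphere core by ICC imaging, normalised to radial glia migration.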

[15] = IUF_NPC3_neuronal_differentiation_120hr: Leibniz Research Institute for Environmental Medicine (IUF) 120-hour Neuronal Differentiation Assay (NPC3) (AID 2284301)
Outline: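 Neuronal differentiation of primary human neural progenitors measured by high-content imaging: percent TUBB3+ of Hoechst+ nuclei within migrated area at 120 h, seven-point serial dilution plus solvent control, gain or loss relative to DMSO.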

[16] = IUF_NPC4_neurite_length_120hr: Leibniz Research Institute for Environmental Medicine (IUF) 120-hour Neuronal Morphology Assay for Neurite Length (NPC4) (AID 2284302)
Outline: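 Neurons from differentiating human fetal neural progenitor spheres are scored for average neurite length after five days of compound exposure. Fitting uses DMSO as negative control.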

[17] = IUF_NPC5_oligodendrocyte_differentiation_120hr: Leibniz Research Institute for Environmental Medicine (IUF) 120-hour Oligodendrocyte Differentiation Assay (NPC5) (AID 2284304; active = hit-call score of the fitted dose curve at least 0.9, where 1 is the maximum;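 also: primary human fetal neural progenitor spheres plated to migrate and differentiate; share of O4-positive cells among Hoechst nuclei found by CNN image analysis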)
Outline: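 Human fetal neural progenitor spheres (0.3 mm) plated on poly-D-lysine/laminin in N2 differentiation medium and exposed for 120 h at 7 concentrations, with half-medium renewal at day 3. O4-positive cells identified by CNN, expressed as percent of Hoechst nuclei.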

[18] = IUF_NPC2-5_cytotoxicity_72hr: Cytotoxicity Assessment at 72 hours in the Leibniz Research Institute for Environmental Medicine (IUF) Neural Progenitor Cell Migration and Differentiation Assay for Cytotoxicity (NPC2-5) (AID 2284306; active = hit-call score of the fitted dose curve at least 0.9, where 1 is the maximum;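 also: LDH release into supernatant measured by resorufin fluorescence marking membrane damage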)
Outline: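 Primary human neural progenitor spheres migrate and differentiate on laminin. Compound is present from the start of differentiation, with DMSO kept at or below 0.1%. At 72 h, supernatant LDH is quantified fluorometrically, with values fitted in the positive direction.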

[19] = IUF_NPC2-5_cytotoxicity_120hr: Cytotoxicity Assessment at 120 hours in the Leibniz Research Institute for Environmental Medicine (IUF) Neural Progenitor Cell Migration and Differentiation Assay (NPC2-5) (AID 2284307; active = hit-call score of the fitted dose curve at least 0.9, where 1 is the maximum)
Outline: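 Human fetal (GW 16-19) neural progenitor spheres (0.3 mm) plated on poly-D-lysine/laminin in N2 differentiation medium, exposed 120 h with half-medium renewal at day 3; 7 concentrations plus solvent control, DMSO ≤0.1%. LDH release in supernatant read by resorufin fluorescence.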

[20] = IUF_NPC2-5_cell_number_120hr: Cell Number Assessment at 120 hours in the Leibniz Research Institute for Environmental Medicine (IUF) Neural Progenitor Cell Migration and Differentiation Assay (NPC2-5) (AID 2284308);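 also: count of Hoechst-stained nuclei in migration zone around plated human neural progenitor spheres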
Outline: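 Human fetal neural progenitor spheres (0.3 mm) plated on poly-D-lysine/laminin in N2 differentiation medium, exposed five days across 7 concentrations with half-medium refresh at day 3. Hoechst-positive nuclei counted in migration area at 120 h, relative to DMSO.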

[21] = IUF_NPC2-5_viability_120hr: Viability Assessment at 120 hours in the Leibniz Research Institute for Environmental Medicine (IUF) Neural Progenitor Cell Migration and Differentiation Assay (NPC2-5) (AID 2284312)
Outline: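 Human fetal (GW 16-19) neural progenitor spheres of 0.3 mm were plated on poly-D-lysine/laminin in N2 differentiation medium and exposed from day 0 for 120 h, with half-medium refresh at day 3. Viability was read as alamar blue resazurin-to-resorufin fluorescence against DMSO.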

[22] = CCTE_Mundy_HCI_iCellGluta_NOG_NeuriteLength: CCTE's Neurite Outgrowth Assay in iCellGluta cells for Neurite Length, Mundy Lab (AID 2284318; active = hit-call score of the fitted dose curve at least 0.9, where 1 is the maximum)
Outline: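 Automated high-content imaging of betaIII-tubulin (Alexa Fluor-488) and Hoechst-stained cells gave neurite length, normalized to the DMSO baseline.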

[23] = IUF_NPC1_cytotoxicity_72hr: Cytotoxicity Assessment at 72 hours in the Leibniz Research Institute for Environmental Medicine (IUF) Neural Progenitor Cell Proliferation Assay (NPC1) (AID 2284332; active = hit-call score of the fitted dose curve at least 0.9, where 1 is the maximum;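 also: rising LDH signal means more cytotoxicity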)
Outline: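 Membrane-integrity loss is scored from LDH released into the medium, detected as resorufin fluorescence, with activity fitted upward relative to baseline. Test material stays on human fetal-derived progenitor spheres for 72 h.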

[24] = CCTE_Mundy_HCI_iCellGluta_NOG_NeuriteCount: CCTE's Neurite Outgrowth Assay in iCellGluta cells for Neurite Count, Mundy Lab (AID 2284342; active = hit-call score of the fitted dose curve at least 0.9, where 1 is the maximum;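 also: chemical exposure about 48 hours starting 2 hours after plating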)

Measured: outcome

C[C@@H]1CC[C@@H](C(C)(C)O)[C@H](O)C1
inactive: all assays above
